For 40 sequences, sensor-assay potency score (higher = more potent) results are on record in the OligoGym collection.
Also: reference of the scale not given here.

In one assay the target is MAPK4. In words: pooled miR-30 sensor sort-seq; sequence = guide strand. The note with it: shRNA.
Regarding TTGTAGTCGCAGGAGCGCCCGT, the sensor-assay potency score (higher = more potent) was -1.23.

TTAAAGAAAAAACAAAACCCAA registered a sensor-assay potency score (higher = more potent) of -1.11.

TCTGAATAAAAGAACATCGAAT showed a sensor-assay potency score (higher = more potent) of -0.719.

Regarding TTGCTGATTAGATTTAAGGTGC, the sensor-assay potency score (higher = more potent) was -0.432.

Take TAAGTTTCTAATGTGTTGCAGG: the sensor-assay potency score (higher = more potent) was -0.429.

Regarding TTGCTGTTGACACCTCTCTTTT, the sensor-assay potency score (higher = more potent) was -1.31.

In the case of TCTCCTAACACATTTGCTCTAT, the sensor-assay potency score (higher = more potent) is -0.331.

A further assay deals with MAPKAPK2. Described as above. The note with it: shRNA.
TTTATCTTGATCTGCTCGTAGT yielded a sensor-assay potency score (higher = more potent) of -0.523.

Consider TCGTACACATCCACGATCCGTA, for which the sensor-assay potency score (higher = more potent) was determined as 0.149.

For TTTTTATCTTGATCTGCTCGTA, the sensor-assay potency score (higher = more potent) amounted to 0.0929.

Take TTGATTGCATGATCCAAGGGTG: the sensor-assay potency score (higher = more potent) was -0.156.

With TTGTAGTCATCGATGATGGCGT, the sensor-assay potency score (higher = more potent) was -0.252.

In turn, TTCTCTTTCTGTGAATGCCTGG yielded a sensor-assay potency score (higher = more potent) of -0.0857.

In turn, TTGATCTGCAGGCCGGACTTGA came in with a sensor-assay potency score (higher = more potent) of -0.944.

On to TTGAAGATCTGCAAAACTTTGC, for which the sensor-assay potency score (higher = more potent) was 0.0666.

In turn, TCCTCTGATACTTCTGACCATT yielded a sensor-assay potency score (higher = more potent) of -1.62.

In turn, TTTGTTGATTGCATGATCCAAG registered a sensor-assay potency score (higher = more potent) of -0.653.

In turn, TTTTTTATCTTGATCTGCTCGT registered a sensor-assay potency score (higher = more potent) of 0.773.

Take TTTTATCTTGATCTGCTCGTAG: the sensor-assay potency score (higher = more potent) worked out at 0.563.

A further assay concerns the target MAPKAPK5. The assay is described as above. The note with it: shRNA.
TAACTGGACCACTAATTCCAGC displayed a sensor-assay potency score (higher = more potent) of -1.31.

Sequence TATGATGCCAGATTTCTCCTTC had a sensor-assay potency score (higher = more potent) of 0.745.

TTCAATAATCTGAACTATGTTT displayed a sensor-assay potency score (higher = more potent) of -0.32.

TATCTGTGAATCCACGACCATT came in with a sensor-assay potency score (higher = more potent) of -1.59.

Sequence TAGTCGATCTACTTTATCTGTG gave a sensor-assay potency score (higher = more potent) of -0.684.

In turn, TTTCTTCGCATATCCTTTGGGA registered a sensor-assay potency score (higher = more potent) of -0.249.

Consider TTGCTCTTCTATCACCTGCTTC, for which the sensor-assay potency score (higher = more potent) was -0.717.

As to TATTCTTCTAAAATGGAAGTTT, the sensor-assay potency score (higher = more potent) was -0.731.

The sequence TTAGTCGATCTACTTTATCTGT registered a sensor-assay potency score (higher = more potent) of -0.383.

TTTACACAGACTCTAACTGGAC: the sensor-assay potency score (higher = more potent) was -0.371.

In the case of ATAATCTGAACTATGTTTGGGT, the sensor-assay potency score (higher = more potent) was found to be 0.519.

Take TCTGACTCCACTCTTCCTCTGG: the sensor-assay potency score (higher = more potent) is 0.0951.

A further assay addresses MARCH9. Described as above. As to conditions: shRNA.
For the sequence ATACATGCCGTAGCAGATCTGA, the sensor-assay potency score (higher = more potent) is -0.925.

In the case of TGAAAGAGCAGATCCTGTCGTT, the sensor-assay potency score (higher = more potent) was found to be 0.563.

TATGGCAGCAATCTGGACCTTC came in with a sensor-assay potency score (higher = more potent) of -0.025.

Turning to TAGTACTCCTCCTCGTCGCCGT, the sensor-assay potency score (higher = more potent) is -0.394.

As for ATTTAGGACCTTCCACTGCTGG, the sensor-assay potency score (higher = more potent) was -1.22.

TAGCAGAGCTCACAGCTCCAGG yielded a sensor-assay potency score (higher = more potent) of -0.864.

Turning to TTGTCCAGCTGGTACCTCCAGC, the sensor-assay potency score (higher = more potent) is -0.754.

For TGCATCTCCTCCTATGTCCTTG, the sensor-assay potency score (higher = more potent) is -0.947.

Turning to TTGAAGATGCGGTAGACAGAGG, the sensor-assay potency score (higher = more potent) was -1.26.
